This is an account of results in PubChem BioAssay AID1850 (Southern Research Specialized Biocontainment Screening …, 2009).

Among all 310,000 compounds or so, about 1,000 (0.32%) were called active. Not all results are given here. Measured potencies and affinities stand elsewhere. A number with no mark means an inactive call. The rule behind the calls is not given here.

The nature of this test: Inhibition of PhoP regulon, Salmonella typhi GFP reporter cells, confirmation, 4 h (AID 1850).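 Note: 0% = induced wells with vehicle and 100% = uninduced wells.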 The following applies: Salmonella Typhi PhoP-promoter GFP reporter, fluorescence, at 50 µM, active compounds read high.
In the case of `O=C(NNC(=O)C1C2C=CC(C2)C1C(=O)O)c1cc(Cl)ccc1O` (configuration not stated), the inhibition (usually the relative decrease from the control value, in per cent) was -4.67%. For `COc1ccc(C2NCCc3c2[nH]c2ccccc32)cc1CSc1nc2ccccc2s1` (configuration not stated), the inhibition is -3.05%. As for `COc1cc(C2NCCc3c2[nH]c2ccccc32)ccc1OC(C)C` (configuration not stated), the figure is -4.21%; as for `CC(=O)N1CCN(S(=O)(=O)c2cccc(C(=O)NNC(=O)COc3ccc(Cl)cc3C)c2)CC1`, 3.91%. Turning to `COc1ccc(Cn2c(O)c(/C=N/NC(=O)c3ccccc3O)c(=O)[nH]c2=O)cc1`, the inhibition was -3.02%.

Take `Cc1ccccc1NC(=S)NCC(c1cccnc1)N(C)C` (configuration not stated): the inhibition is 4.06%. Take `Clc1cccc(CN2CCc3c([nH]c4ccccc34)C2)c1`: the inhibition was 1.94%. Take `CSc1ccc(CN2CCc3c([nH]c4ccccc34)C2)cc1`: the inhibition is 2.22%.

Regarding `Cc1cccc(CN2CCc3c([nH]c4ccccc34)C2)c1`, the inhibition is 8.05%. Consider `COc1ccccc1CN1CCc2c([nH]c3ccccc23)C1`, for which the inhibition was 3.76%. `O=C(C1CCCN(S(=O)(=O)c2cccc3nonc23)C1)N1CCC(Cc2ccccc2)CC1` (configuration not stated): the inhibition was -9.59%.

As to `CS(=O)(=O)c1ccc(Cl)c(C(=O)NC2CCSc3ccccc32)c1` (configuration not stated), the inhibition was 12.6%. Take `COc1ccccc1/C=N/NC(=O)c1ccc(-c2ccccc2)cc1`: the inhibition was -0.08%. With `COc1ccc(C2CC(=O)C3=C(C2)Nc2ccccc2NC3c2coc3ccccc3c2=O)cc1OC` (configuration not stated), the inhibition is -2.61%. As for `Cc1cc(Nc2ccc(C)c(C)c2)c2ccccc2n1`, the inhibition was -4.07%. Turning to `COc1cccc2c(N/N=C/c3ccccc3)cc(C)nc12`, the inhibition was 0.63%. In the case of `COc1ccc2nc(C)cc(N/N=C/c3ccc(F)cc3)c2c1`, the inhibition was -3.4%. In the case of `Cc1ccc2nc(C)cc(N/N=C/c3cccc(O)c3)c2c1`, the inhibition was -4.26%. As for `Cc1ccc(Nc2cc(C)nc3ccccc23)c(C)c1`, the figure is 10.4%; as for `COc1ccc(Nc2cc(C)nc3c(C)cccc23)cc1OC`, -3.72%.

Consider `COc1ccc(/C=N/Nc2cc(C)nc3ccc(OC)cc23)c(OC)c1`, for which the inhibition is 0.09%. On to `CC(=O)c1ccc(Nc2cc(C)nc3c(C)cc(C)cc23)cc1`, for which the inhibition is 7.05%. In the case of `CCCCOc1ccc(NC(=O)C(=O)NCCCn2ccnc2)cc1`, the inhibition was -4.73%. The value for `CC[C@H](C)[C@@H]1NC(=O)c2cc([N+](=O)[O-])cc(F)c2NCCCC[C@@H](C(N)=O)NC(=O)[C@H](CCCCN)NC1=O` was 1.42%; that for `CCOc1ccc(CNc2nnnn2C)cc1OC` was -3.66%; that for `COc1ccc(NS(=O)(=O)c2cccc(NC(=O)NCCCl)c2)cc1` was -19.5%. Consider `CC(=O)Nc1ccc(/C=N/N2C(=O)NC(C)(c3ccc(OC(F)F)cc3)C2=O)cc1` (configuration not stated), for which the inhibition was -10%. As for `Cc1ccc(NC(=O)CSCC(=O)Nc2ncc3c(n2)CC(c2ccco2)CC3=O)cc1` (configuration not stated), the figure is 2.49%; as for `CCOc1cc(/C=C2\CCCC(C(=O)C(F)(F)F)=C2O)ccc1O`, -4.72%; as for `CN(CC(=O)Nc1cccc(F)c1)C(=O)c1ccncc1`, -3.54%. `CCOC(=O)N1CCN(C2CCCN(C(=O)c3ccccc3SC)C2)CC1` (configuration not stated): the inhibition was 4.8%. Regarding `O=C(COc1ccccc1C(=O)c1cnn(-c2ccccc2)c1)Nc1ccccc1`, the inhibition was -4.89%. For `COc1cc(OC)cc(C(=O)NNC(=O)c2ccc(S(=O)(=O)N(C)c3ccccc3OC)cc2)c1`, the inhibition was 15.6%. As to `Cc1cc(N/N=C/c2ccc(O)cc2O)c2ccccc2n1`, the inhibition was -3.45%.

Turning to `Cc1cc(N/N=C/c2ccc(N(C)C)cc2)c2ccccc2n1`, the inhibition is 0.75%. As to `Cc1cc(N/N=C/c2ccccc2O)c2ccccc2n1`, the inhibition is -0.61%. Regarding `COc1ccc(Nc2cc(C)nc3ccccc23)cc1`, the inhibition was 13.4%. For the compound `Cc1cccc(Nc2cc(C)nc3ccccc23)c1`, the inhibition is 5.71%. On to `COc1cccc2c(N/N=C/c3ccc(O)c(O)c3)cc(C)nc12`, for which the inhibition is -4.34%. For the compound `Cc1cccc(N2C(=O)C(Oc3ccc(Cl)cc3Cl)C2C(=O)O)c1C` (configuration not stated), the inhibition was -8.69%. Regarding `Cc1nnc(Cn2cnc3c2c(=O)n(C)c(=O)n3C)o1`, the inhibition was 6.26%. Take `O=C(COc1ccc(/C=N/NC(=O)c2ccncc2)cc1)Nc1ccccc1`: the inhibition was -0.13%. The value for `CCOC(=O)c1c(-c2ccccc2)oc2ccc(OCC)cc12` was -1.51%; that for `CCOC(=O)c1c(-c2ccccc2)oc2ccc(OCC(O)CN(C)C)cc12` (configuration not stated) was -1.17%; that for `Cc1ccc(-n2ncc3c(SCc4ccccn4)ncnc32)c(C)c1` was -1.44%. Consider `c1ccc(Cn2ccc(-c3cnc(-c4ccccc4)s3)n2)cc1`, for which the inhibition is 9.82%. As for `Nc1[nH]ncc1-c1ccc(F)cc1`, the figure is -6.64%; as for `Nc1[nH]ncc1-c1ccc(Cl)cc1`, 9.56%.

With `CCc1nnc(NC(=O)Nc2ccccc2OC)s1`, the inhibition is 1.12%. Turning to `Cc1cc(C(=O)N/N=C/c2cc(Cl)cc([N+](=O)[O-])c2O)c2ccccc2n1`, the inhibition is 15.1%. Consider `COc1ccc(N2CC(C(=O)N/N=C/c3ccc([N+](=O)[O-])cc3)CC2=O)cc1` (configuration not stated), for which the inhibition is 0.01%. With `COc1ccc(N2CC(C(=O)Nc3ccc([N+](=O)[O-])cc3Br)CC2=O)cc1` (configuration not stated), the inhibition was 6.01%. As to `COc1ccccc1/C=N/NC(=O)c1cccc(NC(=O)c2ccccc2C)c1`, the inhibition is 8.56%.

Regarding `O=C(N/N=C/c1cc(Cl)cc([N+](=O)[O-])c1O)NC12CC3CC(CC(C3)C1)C2`, the inhibition was 7.74%. Consider `CCc1ccc(N2CC(C(=O)N/N=C/c3cccc([N+](=O)[O-])c3)CC2=O)cc1` (configuration not stated), for which the inhibition is -13.7%. Take `CCc1ccc(N2CC(C(=O)N/N=C/c3ccccc3)CC2=O)cc1` (configuration not stated): the inhibition is -5.31%. Consider `CC(C)(C)N/N=C/c1cc(Cl)cc([N+](=O)[O-])c1O`, for which the inhibition was -7.27%.

Consider `CCCCNC(=O)CCn1c(=O)c2ccccc2n(Cc2ccc(Cl)cc2)c1=O`, for which the inhibition is 5.58%. Regarding `CCOC(=O)C(C)Oc1cccc2c(=O)n(CC(=O)N3CCCc4ccccc43)ccc12` (configuration not stated), the inhibition was 2.67%. Take `COc1ccc(Cn2c(=O)oc3ccc(C)cc32)cc1`: the inhibition is 10.7%. As for `O=C(CSc1ccccc1)Nc1ccc(N2CCOCC2)c(F)c1`, the figure is -2.5%; as for `Cc1ccc(CC2C(=O)N(C)C(=O)N(C)C2=O)s1`, 5.58%.

Turning to `CCOc1ccc(N(CC(=O)Nc2ccc(OC)cc2)S(=O)(=O)c2c(C)[nH]c(=O)[nH]c2=O)cc1`, the inhibition was -6.24%.

On to `NCCc1nnc(SCC(N)=O)o1`, for which the inhibition was -11.5%.

Take `Cc1ccccc1NC(=O)CCC(=O)N/N=C/c1cc([N+](=O)[O-])ccc1O`: the inhibition is -5.84%. The value for `O=C(N/N=C/c1ccc([N+](=O)[O-])cc1)c1cccc2cc[nH]c12` was 20.2%.

With `Cc1ccc(NC(=O)CCC(=O)N/N=C/c2cc([N+](=O)[O-])ccc2O)cc1`, the inhibition is -3.42%. `O=C(N/N=C/c1cc([N+](=O)[O-])ccc1O)C1CCCCC1`: the inhibition is -0.28%.

For `O=C(N/N=C/c1cccc([N+](=O)[O-])c1)c1cccc2cc[nH]c12`, the inhibition was -2.43%.

In the case of `O=C(N/N=C/c1cc([N+](=O)[O-])ccc1O)C1C2CCCCC21` (configuration not stated), the inhibition is -4.14%. As for `O=[N+]([O-])c1cc(Cl)cc(/C=N/NC(=S)Nc2cc(S(=O)(=O)N3CCOCC3)ccc2Cl)c1O`, the inhibition was -3.6%. As to `O=S(=O)(c1ccc(NC(=S)N/N=C/c2ccc(O)c(O)c2)cc1)N1CCOCC1`, the inhibition is 9.73%.

Turning to `CCOCCCN(C(=O)Cn1nnc(-c2ccc(C)o2)n1)C(C(=O)NCC1CCCO1)c1ccc(F)cc1` (configuration not stated), the inhibition is 5.95%. As for `CN(C)/C=C1\C(=O)Oc2ccccc2C1=O`, the figure is 20.1%; as for `Cn1c(SCc2cccc(F)c2)nnc1-c1cnccn1`, -1.53%. Turning to `O=C(NCc1cc(C(F)(F)F)cc(C(F)(F)F)c1)C1CC(c2ccccc2F)=NO1` (configuration not stated), the inhibition was -1.16%.

In the case of `CCOC(=O)N1CCN(C(=O)c2cc3cc(Cl)ccc3[nH]2)CC1`, the inhibition was -18%.

`CN1CCN(C(=O)c2cc3cc(Cl)ccc3[nH]2)CC1`: the inhibition was -3.23%. As to `CCOC(=O)N1CCN(C(=O)c2cc3cc(F)ccc3[nH]2)CC1`, the inhibition is 7.38%. On to `CN1CCN(C(=O)c2cc3cc(F)ccc3[nH]2)CC1`, for which the inhibition was 10.7%. `COC(=O)c1c(O)cc(C(C)(C)C)n(-c2ccc(F)cc2)c1=O`: the inhibition was -3.64%.

In the case of `Cc1ccc(Cn2c(=N)c(C(=O)NC3CCCC3)cc3c(=O)n4ccccc4nc32)cc1`, the inhibition is -16.4%. For the compound `COc1ccc(C(=O)CCN2CCN(c3ccc(OC)cc3)CC2)cc1`, the inhibition was 11.8%. On to `O=C(CCN1CCN(c2ccc([N+](=O)[O-])cc2)CC1)c1ccc(Cl)cc1`, for which the inhibition was -10.4%.

With `O=C(CCN1CCOCC1)c1ccc(Br)cc1`, the inhibition was 24.1%. As for `O=C(CCN1CCN(c2ccccc2)CC1)Nc1ccc(Cl)cc1`, the figure is 11.6%; as for `O=C(c1ccc(Br)cc1)N1CCN(Cc2ccccc2)CC1`, -4.12%; as for `O=C(NCCN1CCN(C(=O)c2ccc(Br)cc2)CC1)c1ccc(Br)cc1`, -4.36%. As to `O=C(CCC(=O)N1CCN(c2ccccc2F)CC1)c1ccc(F)cc1`, the inhibition was 4.65%.

With `COc1ccc(C(=O)CCN2CCN(c3ccccc3F)CC2)cc1`, the inhibition is 8.74%.

`C#Cc1ccc([C@@H]2C=C(C(=O)NCc3ccccc3)O[C@H](OCCCCO)C2)cc1`: the inhibition was -19.4%. The value for `CCCCn1c(N)c(N(CCC(C)C)C(=O)c2sc3nc4n(c(=O)c3c2C)CCC4)c(=O)[nH]c1=O` was -5.32%.
